The text below walks through data of PubChem BioAssay (NCI).

Values joined by “and” are separate entries in the source; they are usually repeats but may differ in a detail not shown here. Equal values may be shown once. This is part of a sample that, as a whole, favours compounds with a hit. Of some 79,000 tested, about 15% had one in any assay. Unmarked numbers belong to inactive results. Active and inactive are the calls of the source. Rule as the data show it: active = growth inhibition above about 70%; inactive = the rest.

Assay [1] can be described thus: NCI Yeast Anticancer Drug Screen. Data for the rad50 strain (AID 155).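 Also: 0% = growth of vehicle-only cultures of the same strain.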 The note with it: S. cerevisiae rad50 strain growth inhibition; at 50.0 µM; stronger effect = higher value. The procedure, abridged:
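Vehicle-treated cultures provide the reference for the growth inhibition reported for compound-exposed, repair-deficient yeast.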

Assay [2] is described as follows: NCI Yeast Anticancer Drug Screen. Data for the mec2-1 strain (AID 157). The note with it: S. cerevisiae mec2-1 strain, at 50.0 µM, stronger effect = higher value. The procedure, abridged: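 Each compound was tested on mec2-1 yeast, a strain altered in DNA damage repair or cell cycle control. Growth inhibition is reported relative to vehicle.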
Assay [3] in a line: NCI Yeast Anticancer Drug Screen. Data for the sgs1 mgt1 strain (AID 161).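 Also: 0% = growth of cultures given vehicle only.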 The following applies: S. cerevisiae sgs1 mgt1 strain, at 50.0 µM, stronger effect = higher value. In a few lines: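 Read-out: growth inhibition vs vehicle controls. Cells: mutant yeast strain deficient in DNA damage repair.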
A short description of assay [4]: NCI Yeast Anticancer Drug Screen. Data for the cln2 rad14 strain (AID 165).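 Also: 0% = growth equal to vehicle treated cultures.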 The note with it: S. cerevisiae cln2 rad14 strain, at 50.0 µM, stronger effect = higher value. The procedure, abridged: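 Test compounds were added to cln2 rad14 yeast cultures; inhibition of growth was then determined by comparison with vehicle treatment.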
A short description of assay [5]: NCI Yeast Anticancer Drug Screen. Data for the bub3 strain (AID 167). The note with it: S. cerevisiae bub3 mutant strain, at 50.0 µM, stronger effect = higher value. The procedure, abridged: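 Mutant yeast screening strain plus compound; vehicle-treated cultures serve as the 0% inhibition reference.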
Assay [6] in a line: NCI Yeast Anticancer Drug Screen. Data for the mlh1 rad18 strain (AID 175). The following applies: S. cerevisiae mlh1 rad18 strain growth inhibition; at 50.0 µM; stronger effect = higher value. The procedure, abridged: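 Inhibition values reflect reduced growth of mutant yeast versus vehicle-treated controls following compound exposure; the mutations affect DNA damage repair.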

Regarding `N#CC(C#N)=Cc1ccccc1F`, the growth inhibition is 15.5% in assay [1]; 7.1% in assay [2]; 12.2% in assay [3]; 15.2% in assay [4]; 10.6% in assay [5]; 12.7% in assay [6].
Consider `CCC1(C(C)c2ccccc2)C(=O)NC(=O)NC1=O` (stereo not given), for which the growth inhibition was 0% in assay [1]; 6.1% in assay [2]; 1.8% in assay [3]; 46.1% in assay [4]; 16.6% in assay [5]; -3.55% in assay [6].
Turning to `Cc1cc2n[se]nc2cc1C`, the growth inhibition in assay [1] was 18.3%; in assay [2], -9.15%; in assay [3], 20.6%; in assay [4], 6.3%; in assay [5], -6.65%; in assay [6], 21.7%.
For `O=C1C=C2c3ccccc3CC(C(=O)O)C2CC1` (stereo not given), the growth inhibition in assay [1] is -20.5%; in assay [2], -14.2%; in assay [3] it was -3.45%; in assay [4] it was -22.9%; in assay [5], 2.3%; in assay [6] it was 9%.
Regarding `OCC1C(/C=C/c2ccoc2)ON2CCCC12` (stereo not given), the growth inhibition in assay [1] was -16.6%; in assay [2], -0.5%; in assay [3], -8.05%; in assay [4], 26.6%; in assay [5] it was 18.1%; in assay [6], -27.6%.
For `CCCCCCCCCCCCCCCCCC(=O)NC(CC(=O)OCCCCCC)c1ccc(N(CCCl)CCCl)cc1` (stereo not given), the growth inhibition in assay [1] is -2.6%; in assay [2], 10.8%; in assay [3], 12.8%; in assay [4], -6.5%; in assay [5] it was -3.9%; in assay [6], 22.6%.
`CC(=O)OCC12CCC(C)=CC1OC1C(N(C)C)C(O)C2(C)C12CO2` (stereo not given): the growth inhibition in assay [1] is 33.1%; in assay [2], 49.6%; in assay [3] it was 16.5%; in assay [4] it was 39.1%; in assay [5] it was 18.4%; in assay [6], -16.9%.
`Cc1cc(NC2=NCCO2)c2c(c1C)CCCC2`: the growth inhibition is -10.1% in assay [1]; -23.1% in assay [2]; -6.9% in assay [3]; 22.3% in assay [4]; -7.85% in assay [5]; -5.35% in assay [6].
Take `O=NN(O)c1ccccc1.O=NN(O)c1ccccc1.[Mn+2]`: the growth inhibition was 4.85% in assay [1]; 0.15% in assay [2]; 13.1% in assay [3]; -46.5% in assay [4]; -4.3% in assay [5]; 3.85% in assay [6].
As for `NCCN.NCCN.[Cl-].[O]=[Os+2]=[O]`, the growth inhibition in assay [1] was 0.8% and 3.45%; in assay [2] it was -22% and 1%; in assay [3] it was -6.15% and -20.8%; in assay [4], -20.3% and 23.3%; in assay [5], -40.6% and 0.3%; in assay [6] it was -6.3% and -13.2%.
`O.O=S(=O)(O)O.[Co+3].[NH2-].[NH2-].[NH2-].[NH2-].[OH-]`: the growth inhibition was 31.2% in assay [1]; 10.7% in assay [2]; 8.6% in assay [3]; 29.2% in assay [4]; 12.4% in assay [5]; 21.5% in assay [6].
Regarding `CNC(=O)O/N=C/c1cccc(/C=N/OC(=O)NC)c1`, the growth inhibition in assay [1] was -0.1%; in assay [2], 14.3%; in assay [3], 3.35%; in assay [4], 49.5%; in assay [5], 28.8%; in assay [6] it was 11.2%.
For `O=C(COc1ccc(Cl)c(Cl)c1)Nc1ccc[n+](Cc2ccc(Cl)c(S(=O)(=O)F)c2)c1`, the growth inhibition was 98.2% (active) in assay [1]; 90.7% (active) in assay [2]; 95.3% (active) in assay [3]; 79.3% (active) in assay [4]; 78.2% (active) in assay [5]; 98.5% (active) in assay [6].
Take `OCC1OC(n2cnc3cc(Cl)c(Cl)cc32)C(O)C1O` (stereo not given): the growth inhibition in assay [1] was -1.1%; in assay [2] it was 13.8%; in assay [3] it was 21.9%; in assay [4], -19.5%; in assay [5] it was 6.4%; in assay [6], 5%.
In the case of `CC(=O)O.CC(=O)O.[Co+2].[NH-]C(CCC(N)=O)C(=O)O.[NH-]C(CCC(N)=O)C(=O)O` (stereo not given), the growth inhibition is 15.2% in assay [1]; 13.4% in assay [2]; 34.2% in assay [3]; -4% in assay [4]; 22.3% in assay [5]; 19.9% in assay [6].
Turning to `CCC(=O)c1ccc(C)cc1`, the growth inhibition is -11.5% in assay [1]; 1.2% in assay [2]; -10.4% in assay [3]; -16.7% in assay [4]; 4.2% in assay [5]; -3.45% in assay [6].
As to `CC(C)(C)c1cc(O)ccc1O`, the growth inhibition was 22.5% in assay [1]; -1.55% in assay [2]; -29.1% in assay [3]; -0.25% in assay [4]; -25.7% in assay [5]; 24.5% in assay [6].
Consider `CCCN=Cc1ccccc1O.CCCN=Cc1ccccc1O.[Ni]`, for which the growth inhibition was 37.5% in assay [1]; 9.4% in assay [2]; 18.6% in assay [3]; -35.9% in assay [4]; 4.85% in assay [5]; 29.8% in assay [6].
In the case of `C1=C[N-]c2c3c(ccc2=C1)=CC=C[N-]3.C1=C[N-]c2c3c(ccc2=C1)=CC=C[N-]3.[Cl][Ru][Cl]`, the growth inhibition is 70.3% (active) in assay [1]; 28.3% in assay [2]; 49% in assay [3]; 44.4% in assay [4]; 61% in assay [5]; 33.8% in assay [6].
Take `N/N=C(\N)c1nn[nH]n1`: the growth inhibition was -9.55% in assay [1]; -12.4% in assay [2]; -12.7% in assay [3]; -6.05% in assay [4]; 12.9% in assay [5]; -11.9% in assay [6].
